Values joined by “and” are separate entries in the source; they are usually repeats but may differ in a detail not shown here. Equal entries are not always repeated. Inconclusive results are not listed. Active and inactive are the calls of the source. Unless noted, calls come from the whole dose curve; as a rule, active = well fitted curve in the direction sought with a large enough effect; inconclusive = small, poorly fitted or top-dose-only effect, or another doubt; inactive = no such curve, though single readings can be large; an effect the other way counts as inactive or inconclusive.
Assays:
[1] = Cell Viability - N2a (AID 540); details: N2a mouse neuroblastoma cell viability; activity change, negative = cytotoxicity: at 92.2 µM (top of the series);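 note: plate controls were DMSO alone for no effect and tamoxifen control for full effect; nearly all actives have a fitted effect of over 45% in size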
Method in brief: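 Mouse neuroblastoma N2a cells (1500/well) were preincubated 5 hr at 37 °C, then exposed to compounds for 40 hr at 37 °C in complete medium. Viability was read as intracellular ATP by CellTiter-Glo luminescence; AC50 from Hill fits.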

[2] = Cell Viability - H-4-II-E (AID 543); note: % is set by controls: 0 for no effect and ±100 for the full control effect; nearly all actives have a fitted effect of over 35% in size
Method in brief: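 Rat hepatoma H-4-II-E cells (1500/well) were plated, incubated 5 hr at 37 °C, then exposed to compounds for 40 hr at 37 °C. Cellular ATP was read by CellTiter-Glo luminescence; AC50 came from Hill-equation fits of concentration-response data.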

[3] = Cellular Toxicity (caspase-3) Mesangial (AID 660);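 note: cells exposed to compound for 16 h before the caspase read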
Method in brief: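 Human renal glomerular mesangial cells (1000/well) were treated with compounds for 16 h at 37 °C in complete medium, then caspase 3/7 activity was read by Caspase-Glo luminescence. Data were normalized to DMSO and 100 uM tamoxifen; AC50 from Hill fits.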

[4] = Cellular Toxicity (caspase-3) NIH 3T3 (AID 666);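 note: caspase signal read after 16 h compound exposure; 0% = DMSO basal and 100% = 100 µM tamoxifen stimulation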
Method in brief: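 Mouse NIH 3T3 fibroblasts (1000 cells/well) were treated with compound for 16 hr at 37°C in complete medium; caspase-3/7 activity was read by Caspase-Glo luminescence. Normalized to DMSO and 100 uM tamoxifen; AC50 from Hill fits.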

[5] = biological target: Cytochrome P450 3A4 (Homo sapiens) (UniProt P08684); test: qHTS Assay for Inhibitors and Substrates of Cytochrome P450 3A4 (AID 884); note: nearly all actives have a fitted effect of over 50% in size; note: potency is the fitted concentration of half-maximal effect
Sequence of Cytochrome P450 3A4 (Homo sapiens) (P08684 whole entry, looked up): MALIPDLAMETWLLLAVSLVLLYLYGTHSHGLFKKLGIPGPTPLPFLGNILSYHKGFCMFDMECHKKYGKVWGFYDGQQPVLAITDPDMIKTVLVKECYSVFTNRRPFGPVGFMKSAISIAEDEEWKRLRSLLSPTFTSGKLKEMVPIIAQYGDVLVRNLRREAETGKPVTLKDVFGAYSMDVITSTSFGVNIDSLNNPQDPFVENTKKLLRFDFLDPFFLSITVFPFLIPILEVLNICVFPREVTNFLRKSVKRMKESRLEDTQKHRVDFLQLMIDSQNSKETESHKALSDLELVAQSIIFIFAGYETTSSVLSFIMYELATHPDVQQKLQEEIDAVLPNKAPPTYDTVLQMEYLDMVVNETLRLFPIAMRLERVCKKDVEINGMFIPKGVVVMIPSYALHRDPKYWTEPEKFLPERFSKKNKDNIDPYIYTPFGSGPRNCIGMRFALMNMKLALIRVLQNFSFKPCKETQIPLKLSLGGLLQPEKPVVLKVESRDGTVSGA
Method in brief: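 20 nM human CYP3A4 with 25 uM Luciferin-PPXE (at KM) in 200 mM KPO4, preincubated 10 min with compound; NADPH regeneration started a 60 min RT reaction. Luciferin detected by luminescence, normalized to 57 uM ketoconazole as full inhibition.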

[6] = MultiTox-Fluor Cytotoxicity Assay - LYMP1-002 - Dead Cells (AID 960);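 note: 0% = DMSO and 100% = tetraoctylammonium bromide; nearly all actives have a fitted effect of over 60% in size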
Method in brief: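 Human lymphoblastoid cells (LYMP1-002), 2500/well in complete medium, were exposed to compounds for 16 hr at 37 C. Dead-cell protease activity was read as bis-AAF-R110 fluorescence (Ex/Em 485/520), normalized to DMSO and 15 uM tetraoctylammonium bromide; AC50 from Hill fits.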

[7] = Cell Viability - LYMP2-004 (AID 966);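 note: plate controls were DMSO only for no effect and tetraoctylammonium bromide control for full effect; nearly all actives have a fitted effect of over 65% in size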
Method in brief: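 Human lymphoblastoid cells (2500/well) in complete medium were treated with compounds for 24 hr at 37 C, then intracellular ATP was measured by CellTiter-Glo luminescence. AC50 values came from Hill-equation fits of concentration-response data.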

[8] = Cell Viability - LYMP2-021 (AID 974);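 note: compound exposure lasts 24 hours at 37 °C; % is set by controls: 0 for no effect and ±100 for the full control effect; nearly all actives have a fitted effect of over 55% in size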
Method in brief: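 Human lymphoblastoid cells (2500/well) were preincubated 5 hr at 37 C, then exposed to compounds for 24 hr at 37 C in complete medium. Intracellular ATP was read by CellTiter-Glo luminescence; AC50 came from Hill-equation fits of concentration-response data.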

[9] = Cell Viability - LYMP2-012 (AID 982);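 note: cellular ATP by luciferase luminescence where a drop means cytotoxicity; cells exposed to compound for one day before reading; 0% = DMSO only and full loss = 92 µM tetraoctylammonium bromide; nearly all actives have a fitted effect of over 55% in size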
[10] = Cell Viability - LYMP1-002 - Assay at 40 hr (AID 994);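 note: 0% = DMSO only and full inhibition = 92 µM tetraoctylammonium bromide; nearly all actives have a fitted effect of over 60% in size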
Method in brief: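 Human lymphoblastoid cells, 2500/well in complete medium, were preincubated 5 hr at 37 C, then exposed to compounds for 40 hr at 37 C. Intracellular ATP was read by CellTiter-Glo luminescence after 30 min at room temperature; AC50 from Hill-equation fits.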

[11] = biological target: Vitamin D3 receptor (Homo sapiens) (UniProt P11473); test: qHTS assay for small molecule antagonists of vitamin D receptor signaling (AID 588541; calls by dose curve;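 note: receptor activated by calcitriol during compound treatment; % is set by controls: 0 for no effect and ±100 for the full control effect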)
Sequence of Vitamin D3 receptor (Homo sapiens) (P11473 whole entry, looked up): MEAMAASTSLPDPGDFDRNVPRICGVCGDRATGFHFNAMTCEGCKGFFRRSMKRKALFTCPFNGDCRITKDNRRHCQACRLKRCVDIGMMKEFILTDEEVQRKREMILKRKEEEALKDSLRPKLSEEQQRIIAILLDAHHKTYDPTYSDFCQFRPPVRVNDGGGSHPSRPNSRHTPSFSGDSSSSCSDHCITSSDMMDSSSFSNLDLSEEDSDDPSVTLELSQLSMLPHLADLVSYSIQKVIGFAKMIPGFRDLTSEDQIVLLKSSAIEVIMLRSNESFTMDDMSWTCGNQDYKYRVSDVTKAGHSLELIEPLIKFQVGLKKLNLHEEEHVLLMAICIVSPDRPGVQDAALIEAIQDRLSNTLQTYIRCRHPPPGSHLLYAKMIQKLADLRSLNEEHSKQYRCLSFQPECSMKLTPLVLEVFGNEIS
Method in brief: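 VDR-UAS-bla HEK293T cells (2000/well, 2% charcoal-stripped FBS) were treated with titrated compounds plus 1-alpha,25-dihydroxyvitamin D3 (50 nM or 3 nM final) for 16 h at 37 C. CCF4 beta-lactamase fluorescence was read; Hill fits gave IC50.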

[12] = biological target: Vitamin D3 receptor (Homo sapiens) (UniProt P11473); test: qHTS assay for small molecule agonists of vitamin D receptor signaling (AID 588543; calls by dose curve;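 note: 0% = DMSO basal and 100% = reference agonist control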)
Method in brief: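 Measured: β-lactamase reporter activity (CCF4, 405 nm excitation, 460/530 nm emission) in HEK293T VDR-UAS-bla cells after 16 h compound exposure at 37 °C. Normalization against 50 nM 1α,25-dihydroxyvitamin D3 and DMSO; Hill-fit EC50.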

[13] = qHTS assay for small molecule antagonists of retinoid X receptor alpha signaling (AID 588546; active = well fitted inhibition curve with a large enough effect in the signal ratio, with a control signal flat, not every such curve was filed as active; the % refers to the signal ratio;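 note: cells stimulated with 9-cis-retinoic acid as agonist; % is set by controls: 0 for no effect and ±100 for the full control effect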); details: HEK293T RXRa-UAS-bla, beta-lactamase ratio, antagonist mode; measured here: W530 green channel, cytotoxicity proxy
Method in brief: (§1)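 Beta-lactamase reporter inhibition, read as CCF4 fluorescence ratio (ex 405, em 460/530 nm) after 2 h at RT. HEK293T UAS-bla cells, 2500/well, were stimulated with 9-cis-RA at 500 or 100 nM final alongside test compound for 18 h at 37 C.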

[14] = biological target: Retinoic acid receptor RXR-alpha (Homo sapiens) (UniProt P19793); test: as above; details: HEK293T RXRa-UAS-bla, beta-lactamase ratio, antagonist mode
Sequence of Retinoic acid receptor RXR-alpha (Homo sapiens) (P19793 whole entry, looked up): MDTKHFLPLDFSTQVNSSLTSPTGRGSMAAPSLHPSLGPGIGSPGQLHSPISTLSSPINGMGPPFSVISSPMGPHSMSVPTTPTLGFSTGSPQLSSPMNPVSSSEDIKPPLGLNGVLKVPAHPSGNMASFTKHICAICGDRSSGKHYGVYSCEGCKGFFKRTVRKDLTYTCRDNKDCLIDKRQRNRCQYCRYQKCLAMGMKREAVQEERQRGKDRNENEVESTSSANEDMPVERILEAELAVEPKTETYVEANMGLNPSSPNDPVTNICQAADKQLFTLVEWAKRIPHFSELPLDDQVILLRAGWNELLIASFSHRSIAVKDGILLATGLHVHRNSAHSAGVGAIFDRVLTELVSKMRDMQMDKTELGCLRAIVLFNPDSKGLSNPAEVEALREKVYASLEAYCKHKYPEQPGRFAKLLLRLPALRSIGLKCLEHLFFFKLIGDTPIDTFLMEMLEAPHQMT
Method in brief: as §1

[15] = biological target: Tumor necrosis factor (Homo sapiens) (UniProt P01375); test: qHTS assay to identify small molecules that stimulate Tumor Necrosis Factor-alpha (TNF-alpha) secretion (AID 651757; active = well fitted curve in the direction sought with a large enough effect in the signal ratio; the % refers to the signal ratio; note: 0% is about no effect)
Sequence of Tumor necrosis factor (Homo sapiens) (P01375 whole entry, looked up): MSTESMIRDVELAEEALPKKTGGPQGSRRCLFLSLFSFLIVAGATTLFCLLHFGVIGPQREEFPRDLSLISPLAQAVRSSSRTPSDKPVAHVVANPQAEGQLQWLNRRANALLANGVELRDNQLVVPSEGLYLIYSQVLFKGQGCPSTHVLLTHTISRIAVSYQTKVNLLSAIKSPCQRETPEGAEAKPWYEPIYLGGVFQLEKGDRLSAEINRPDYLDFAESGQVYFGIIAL
Method in brief: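 THP-1 cells were exposed to compounds for 17 hrs at 37 C, after which secreted TNF-alpha was measured by homogeneous HTRF (TR-FRET) using cryptate- and XL665-labeled anti-TNF-alpha antibodies, read after 3 hr at room temperature.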

[16] = biological target: Nuclear receptor ROR-gamma (Homo sapiens) (UniProt P51449); test: qHTS assay for small molecule antagonists of the retinoid-related orphan receptor gamma (ROR-gamma) signaling pathway (AID 651802); note: % is set by controls: 0 for no effect and ±100 for the full control effect; nearly all actives have a fitted effect of over 60% in size
Sequence of Nuclear receptor ROR-gamma (Homo sapiens) (P51449 whole entry, looked up): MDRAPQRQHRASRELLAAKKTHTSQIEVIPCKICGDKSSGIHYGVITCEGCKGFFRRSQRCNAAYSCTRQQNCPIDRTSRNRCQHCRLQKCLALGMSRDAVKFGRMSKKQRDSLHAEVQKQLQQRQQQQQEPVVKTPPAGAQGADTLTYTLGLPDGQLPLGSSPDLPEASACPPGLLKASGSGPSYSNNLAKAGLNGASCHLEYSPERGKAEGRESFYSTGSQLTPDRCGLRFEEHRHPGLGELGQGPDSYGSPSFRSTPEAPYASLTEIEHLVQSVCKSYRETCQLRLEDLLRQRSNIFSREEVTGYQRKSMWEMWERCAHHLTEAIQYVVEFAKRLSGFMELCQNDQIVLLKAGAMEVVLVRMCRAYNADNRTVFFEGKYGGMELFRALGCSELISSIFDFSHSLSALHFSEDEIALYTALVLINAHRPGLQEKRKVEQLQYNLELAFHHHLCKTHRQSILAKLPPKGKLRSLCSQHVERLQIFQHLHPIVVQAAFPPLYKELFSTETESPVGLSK
Method in brief: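 CHO cells carrying TET-inducible ROR-gamma and an ROR response element–luciferase reporter were exposed to compound, then induced with doxycycline. After 16hr at 37C, luminescence was read; lower signal indicates antagonism.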

[17] = qHTS assay for small molecule agonists of the antioxidant response element (ARE) signaling pathway measured by Nrf2-dependant transcriptional activity (AID 720636; active = well fitted curve in the direction sought with a large enough effect in the repeat runs; an effect the other way counts as inactive or inconclusive; note: % of control where 0% means no effect)
Method in brief: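 ARE-luc HepG2 cells carrying an Nrf2-responsive luciferase reporter, in medium with 1% dialyzed FBS, exposed to compound for 16 hr at 37 C, 5% CO2. Luminescence read 30 min after ONE-Glo addition.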

[18] = qHTS assay for small molecule antagonists of the retinoid-related orphan receptor gamma (ROR-gamma) signaling pathway - cell viability counter screen (AID 720652; active = well fitted curve in the direction sought with a large enough effect in the repeat runs; an effect the other way counts as inactive or inconclusive;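 note: compound exposure lasted 16 hr before ATP read; % is set by controls: 0 for no effect and ±100 for the full control effect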)
Method in brief: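 Counter screen in CHO cells carrying TET-inducible ROR-gamma and an ROR response element-luciferase reporter; cells plated 5 hr, compound pinned, doxycycline added, then 16 hr at 37 C. Viability read as intracellular ATP by CellTiter-Glo luminescence.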

[19] = qHTS assay for small molecule activators of the human pregnane X receptor (PXR) signaling pathway (AID 720659; call rule not given here; note: 0% is about no effect)
[20] = biological target: Thyroid hormone receptor beta (Homo sapiens) (UniProt P10828); test: qHTS assay for small molecule agonists of thyroid hormone receptor beta signaling (AID 588545; calls by dose curve;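 note: 0% = DMSO only and 100% = 10 nM T3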)
Sequence of Thyroid hormone receptor beta (Homo sapiens) (P10828 whole entry, looked up): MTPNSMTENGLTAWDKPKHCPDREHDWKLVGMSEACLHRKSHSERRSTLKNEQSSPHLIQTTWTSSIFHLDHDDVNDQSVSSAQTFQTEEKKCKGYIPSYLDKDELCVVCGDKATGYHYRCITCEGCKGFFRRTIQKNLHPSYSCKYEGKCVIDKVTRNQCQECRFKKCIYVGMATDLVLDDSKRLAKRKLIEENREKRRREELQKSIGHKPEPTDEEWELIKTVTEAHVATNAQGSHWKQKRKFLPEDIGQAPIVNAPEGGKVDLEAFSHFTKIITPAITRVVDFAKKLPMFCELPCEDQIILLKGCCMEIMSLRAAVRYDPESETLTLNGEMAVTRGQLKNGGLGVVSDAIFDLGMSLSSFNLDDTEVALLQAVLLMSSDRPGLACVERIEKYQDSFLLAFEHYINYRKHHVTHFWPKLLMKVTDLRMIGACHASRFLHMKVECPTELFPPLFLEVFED
Method in brief: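 Compounds were tested as agonists in TR-UAS-bla-GripTite HEK 293 cells. After 18 hrs at 37 C, CCF4 substrate was added and fluorescence read after 2 hrs at room temperature.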

O=C(Cl)OCc1ccccc1
inactive: Potency [1] | Potency [2] | outcome [3] | Potency [4] | Potency [5] | Potency [6] | Potency [7] | Potency [8] | Potency [9] | Potency [10] | outcome [11] | outcome [12] | max response [14] -3.17% | outcome [15] | Potency [16] | Potency [17] | Potency [18] | outcome [19]
-3.27%: max response [13]

Clc1cc(Cl)c(Cl)c(Cl)c1
-0.278%: max response [13]
inactive: Potency [1] | Potency [2] | outcome [3] | Potency [4] | Potency [5] | Potency [6] | Potency [7] | Potency [9] | Potency [10] | outcome [11] | outcome [12] | Potency [20] | max response [14] 14.2% | outcome [15] | Potency [17] | Potency [18] | outcome [19]

N#CCBr
1.14%: max response [13]
inactive: Potency [1] | Potency [2] | outcome [3] | Potency [4] | Potency [5] | Potency [6] | Potency [7] | Potency [8] | Potency [9] | Potency [10] | outcome [11] | Potency [20] | max response [14] -1.67% | outcome [15] | Potency [16] | Potency [17] | outcome [19]

CC(C)(C)c1ccccc1O
inactive: Potency [1] | Potency [2] | outcome [3] | Potency [4] | Potency [5] | Potency [6] | Potency [7] | Potency [8] | Potency [9] | Potency [10] | outcome [11] | outcome [12] | Potency [20] | max response [14] 2.54% and -7.07% | outcome [15] | Potency [16] | Potency [17] | Potency [18] | outcome [19]
-15.4% and -14.5%: max response [13]

Cc1coc2c1CCC(C)C2 (stereo not drawn)
inactive: Potency [1] | Potency [2] | outcome [3] | Potency [4] | Potency [5] | Potency [6] | Potency [7] | Potency [8] | Potency [9] | Potency [10] | outcome [11] | outcome [12] | Potency [20] | max response [14] -0.116% | outcome [15] | Potency [16] | Potency [17] | Potency [18]
-8.18%: max response [13]

ClC(Cl)C(Cl)Cl
-2.39%: max response [13]
inactive: Potency [1] | Potency [2] | outcome [3] | Potency [4] | Potency [5] | Potency [6] | Potency [7] | Potency [8] | Potency [9] | Potency [10] | outcome [11] | outcome [12] | Potency [20] | max response [14] 4.18% | outcome [15] | Potency [17] | Potency [18] | outcome [19]

CC(C)Br
inactive: Potency [1] | Potency [2] | outcome [3] | Potency [4] | Potency [5] | Potency [6] | Potency [7] | Potency [8] | Potency [9] | Potency [10] | outcome [11] | outcome [12] | Potency [20] | max response [14] -3.19% | outcome [15] | Potency [16] | Potency [17] | Potency [18] | outcome [19]
4.33%: max response [13]

C=CCc1cc(OC)c2c(c1)OCO2
-4.92%: max response [13]
active: Potency [5] 10 µM
inactive: Potency [1] | Potency [2] | outcome [3] | Potency [4] | Potency [6] | Potency [7] | Potency [8] | Potency [9] | Potency [10] | outcome [11] | outcome [12] | Potency [20] | max response [14] 9.86% | outcome [15] | Potency [16] | Potency [17] | Potency [18] | outcome [19]

Cl/C=C\Cl
inactive: Potency [1] | Potency [2] | outcome [3] | Potency [4] | Potency [5] | Potency [7] | Potency [8] | Potency [9] | Potency [10] | outcome [11] | outcome [12] | Potency [20] | max response [14] -5.23% | outcome [15] | Potency [16] | Potency [17] | Potency [18] | outcome [19]
-4.97%: max response [13]

C=COC(C)=O
-12.3%: max response [13]
inactive: Potency [1] | Potency [2] | outcome [3] | Potency [5] | Potency [6] | Potency [7] | Potency [8] | Potency [9] | Potency [10] | outcome [11] | outcome [12] | Potency [20] | max response [14] -3.99% | outcome [15] | Potency [16] | Potency [17] | Potency [18] | outcome [19]

CC(=O)NNc1ccccc1
-2.14%: max response [13]
inactive: Potency [1] | Potency [2] | outcome [3] | Potency [4] | Potency [7] | Potency [8] | Potency [9] | Potency [10] | outcome [11] | outcome [12] | Potency [20] | max response [14] -22.9% | outcome [15] | Potency [16] | Potency [17] | Potency [18] | outcome [19]

Cc1cccc(N)c1C
inactive: Potency [1] | Potency [2] | Potency [4] | Potency [5] | Potency [6] | Potency [7] | Potency [8] | outcome [11] | outcome [12] | Potency [20] | max response [14] 13.5% | outcome [15] | Potency [16] | Potency [17] | Potency [18] | outcome [19]
-9%: max response [13]

NNC(N)=S
6.4%: max response [13]
inactive: Potency [1] | Potency [2] | outcome [3] | Potency [4] | Potency [5] | Potency [6] | Potency [7] | Potency [8] | Potency [9] | Potency [10] | outcome [11] | outcome [12] | Potency [20] | max response [14] 9.82% | outcome [15] | Potency [16] | Potency [17] | Potency [18] | outcome [19]

OCCCCO
-5.28%: max response [13]
inactive: Potency [1] | Potency [2] | outcome [3] | Potency [4] | Potency [5] | Potency [6] | Potency [7] | Potency [9] | Potency [10] | outcome [11] | outcome [12] | Potency [20] | max response [14] -1.35% | outcome [15] | Potency [16] | Potency [17] | Potency [18]

O=[N+]([O-])c1ccc(Cl)c(Cl)c1Cl
-8.55%: max response [13]
inactive: Potency [1] | Potency [2] | outcome [3] | Potency [5] | Potency [6] | Potency [7] | Potency [8] | Potency [9] | Potency [10] | outcome [11] | outcome [12] | Potency [20] | max response [14] 7.17% | outcome [15] | Potency [16] | Potency [17] | Potency [18] | outcome [19]
